High-throughput results as filed in PubChem.
In the library only some 21% were active in any assay of this set; here they are far more common.
HCV inh = inhibitors of hepatitis C virus infection; Huh7.5.1 HCVcc-Cre infection, luciferase reporter, 44 h; Potency, µM (titrated, usually from 41.8 µM), for inactives: at the top dose activity change, negative = inhibition, hits mostly inhibitors; 340,000 tested, 3.4% active; AID 651820; further: potency means the concentration at half of the fitted maximal effect; on the % scale 0 is the no-effect control and ±100 the full control effect
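After 44 h co-culture of compound, cells and HCVcc-Cre (~0.5 moi), substrate is added for 15 min at room temperature and luciferase measured over 15 sec. Cells were seeded at 1,000/well and pre-cultured 4 h.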
AMA1-RON2 inh = inhibitors of Plasmodium falciparum AMA1-RON2 interaction; AlphaScreen AMA1-biotinylated RON2 peptide binding; Potency, µM (titrated, usually from 58.2 µM), for the others: at the top dose activity change, negative = inhibition, most hits filed as inhibitors; 360,000 tested, 0.2% active;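 further: potency means the concentration at half of the fitted maximal effect; 0% = vehicle wells and -100% = peptide control; nearly all actives have a fitted effect of over 45% in size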
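AMA1 (3D7) with his tag at 25 nM final met compounds first, then biotinylated RON2 peptide at 25 nM; detection used donor plus acceptor beads, 10 µg/mL apiece, read by AlphaScreen after 30 min at room temperature.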
Shiga toxin inh = inhibitors of Shiga toxin in Vero cells | Vero cells, Shiga toxin protein synthesis inhibition reporter | inhibition, % at 38.7 µM | 290,000 tested, 9.2% active; in the data active means inhibition mostly above about 28%, no sharp cut-off; inactive means mostly below about 43%; further: 0% is about no effect
Cycloheximide cs = affects cycloheximide protein synthesis inhibition readout, counter-screen. 300,000 tested, 12% active. max response, %. AID 2314. cell reporter, cycloheximide protein synthesis inhibition counterscreen; in the data active means max response mostly above about 13%, no sharp cut-off; inactive means mostly below about 14%; further: read at 38.3 µM for the half of the compounds with a filed dose; 0% is about no effect
Pf growth 48h = inhibits P. falciparum growth in the first generation, 48 h | P. falciparum luciferase growth in erythrocytes, 48 h | Potency, µM (titrated, usually from 28.7 µM), without a hit: top-dose activity change, negative = inhibition, hits mostly inhibitors | 310,000 tested, 5.9% active; further: potency means the concentration at half of the fitted maximal effect; on the % scale 0 is the no-effect control and ±100 the full control effect
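Cell-based growth assay: transgenic P. falciparum expressing firefly luciferase, cultured in red cells within RPMI 1640 containing 0.5% w/v Albumax, 24 mM bicarbonate and gentamycin. A drop in luciferase activity indicates inhibition.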
Pf growth 96h = inhibits malaria parasite growth, 96 h | AID 504834 | 320,000 tested, 6.9% active | Potency, µM (top dose mostly 28.7 µM), for inactives: at the top dose activity change, negative = inhibition, most hits filed as inhibitors | P. falciparum luciferase reporter growth, 96 h; further: potency means the concentration at half of the fitted maximal effect; on the % scale 0 is the no-effect control and ±100 the full control effect
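Delayed-death screen, second-generation endpoint: infected erythrocytes, 2% hematocrit, 0.05% parasitemia final; 96 hours at 37 C, 5% CO2; luciferase detection reagent; luminescence decrease equals reduced growth.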
* hit, by the source's call; i = inactive; ? = inconclusive; / = not tested or not shown; [ ] = another dose, or the depositor's remark. Unless noted, the call rests on the fitted dose curve; in most records, active means well fitted curve in the direction sought with a large enough effect; inconclusive means small, poorly fitted or top-dose-only effect, or another doubt; inactive means no such curve, though single readings can be large; an effect the other way counts as inactive or inconclusive.

SMILES	HCV inh	AMA1-RON2 inh	Shiga toxin inh	Cycloheximide cs	Pf growth 48h	Pf growth 96h
COc1ccccc1CN(C)CC(=O)Nc1ccc(Cl)cc1C(F)(F)F	?	-0.4%[11.6 µM]	13.0	14.8*	1.9%	?
Cc1cc(C)c2nc(SCC(=O)NC(=O)c3cccn3C)cc(C)c2c1	-11.9%	-2.5%	20.2	2.8	-13.7%	-13.4%
Cc1ccc2c(COC(=O)CNC(=O)c3ccccc3)cc(=O)oc2c1	32.1%	-8.1%	28.2	35.7*	41.2%	48.0%
CC1C(c2ccccc2)N(C)C(c2ccccc2)C(C)C1(O)C#Cc1ccccc1 (centres undefined)	0.7%	-8.6%	-4.5	6.1	9.28µM*	-15.2%
Cc1ccc(OCCNC(=O)CCNC(=O)c2ccc(Cl)cc2)cc1	14.0%	7.4%	/	/	4.8%	38.3%
Cc1cccnc1NC(=O)CNC(=O)COc1ccccc1	15.8%	9.7%	/	/	18.3%	26.1%
Nc1nonc1C(=O)NCCNCc1cc(Br)ccc1OCc1ccccc1F	10µM*	15.7%	-14.6	-5.4	3.29µM*	?
CCc1ccc(NC(=O)Cn2cnc([N+](=O)[O-])c2)cc1	-3.0%	0.7%	-9.8	-2.1	14.9%	210.6%
COCCCNCCCCOc1c(Cl)cc(C)cc1Br	?	-17.1%	-5.3	-5.3	-18.6%	10.1%
NC(=O)c1sc2nc3c(c(-c4ccco4)c2c1N)CCCC3	-27.2%	-0.5%	-15.3	-2.8	19.3%	46.6%
CCSc1sccc1C1C(C#N)=C(N)N(c2cccnc2)C2=C1C(=O)CCC2 (centres undefined)	20.3%	46.9%	1.2	-2.8	11.7µM*	239.1%
O=C(Nc1ccc(N2CCOCC2)cc1N1CCOCC1)c1ncoc1-c1cccc(F)c1	?	2.2%	6.1	-4.7	11.7µM*	-25.9%
O=C(NCC1(c2ccccc2)CCCC1)c1ccccc1	-1.7%	23.6%	-14.4	-2.8	?	32.6%
O=C(c1ccco1)N1CCN(Cc2ccc(F)cc2Cl)CC1	11.0%	-6.2%	/	49.9*	?	0.0%
COc1ccccc1N1CCN(C(=S)Nc2cccc(C)c2)CC1	-21.4%	-6.5%	52.4	32.5*	0.0%	7.0%
CCN(CC)S(=O)(=O)c1ccc(N2CCOCC2)c(NC(=O)c2ccco2)c1	-21.5%	5.0%	/	/	/	/
CC(=O)Nc1nc(-c2cc([N+](=O)[O-])cs2)cs1	-1.8%	-2.4%	16.1	-2.7	-39.4%[1.15 µM]	28.3%
CC(C)(C)SC(=O)C[C@@H]1NS(=O)(=O)OC2CCCCC21 (some centres undefined)	13.2%	-5.0%	-15.0	-3.3	18.3%	35.5%
CCCCC(=O)Nc1cnc(NC(=O)c2ccco2)cc1C	-2.6%	6.6%	63.7*	20.7*	94.9%	43.4%
CCCCCn1nnnc1C1(C)CCC(=O)N1Cc1ccco1 (centres undefined)	/	3.1%	/	/	/	/
O=C(Nc1ncc([N+](=O)[O-])s1)c1ccco1	22.6%	-12.2%	67.7*	37.5*	162.7%	107.4%
Cc1ccc(-c2cnc(NC(=O)CCC(=O)N3CCCCC3)n2C)cc1	23.4%	59.8%	32.4	8.2	55.1%	11.7µM*
O=P(O)(COc1ccccc1)COc1ccccc1	-5.5%	-5.6%	-4.2	-1.6	7.2%	13.1µM*
O=S(=O)(c1cccc(-c2cn3cc(Cl)ccc3n2)c1)N1CCOCC1	?	0.0%	7.4	-1.1	-20.4%	/
CCC1CN(S(=O)(=O)c2cc(-c3cc(C)no3)ccc2OC)c2cc(C)ccc2O1 (centres undefined)	?	-12.2%	-7.7	7.1	10.4µM*	?
SMILES	HCV inh	AMA1-RON2 inh	Shiga toxin inh	Cycloheximide cs	Pf growth 48h	Pf growth 96h
Cc1cccc(C(=O)Nc2cc(S(=O)(=O)N3CCOCC3)ccc2N2CCCCC2)c1	?	5.7%[11.6 µM]	/	/	7.38µM*	?
Cc1ccc(N(CC(=O)NC(C)C)C(=O)CCC(=O)Nc2ccccn2)cc1	7.7%	-11.9%	-5.0	0.5	20.5%	3.7µM*
Cc1cc(/C=N/Nc2nc(N)ncc2[N+](=O)[O-])c(C)n1-c1cccc(C(F)(F)F)c1	/	/	61.7*	26.2*	82.7%	-40.4%
Cc1ccc(CS(=O)(=O)CCC(=O)NCCc2ccccc2)cc1	5.62µM*	-1.6%	-5.7	5.8	18.7%	4.6%
CN(Cc1ccccc1F)c1ncnc2sccc12	?	-2.9%	61.5	-4.6	-2.2%	7.8%
COc1cccc(C2(C)NC(=O)N(CC(=O)c3cc(C)n(C4CC4)c3C)C2=O)c1 (centres undefined)	1.7%	7.3%[11.6 µM]	/	/	?	?
O=c1[nH][nH]c2c1[C@H](c1ccc(Cl)cc1)O[C@H](C1CC1)C2	/	63.6%	/	/	/	/
O=C(C#Cc1ccccc1)Nc1ccc(F)cc1	?	8.6%	32.4*	34.3*	?	?
Cc1ccn(-c2ccc(NC(=O)c3cccs3)cc2)n1	?	5.5%	82.4*	33.2*	45.3%	25.9%
CCCCNC(=O)c1onc(CSc2ccccc2)c1C(=O)NCCCC	-29.3%	15.4%	/	/	?	11.7µM*
COc1ccc(/C=C/C(=O)Nc2ccc(NC(C)=O)cc2)cc1S(=O)(=O)N1CCOCC1	-16.5%	-7.8%	16.9	2.3	?	?
O=C(c1ccc(N2C(=O)CCC2=O)cc1)N1CCCSC1=Nc1ccccc1	/	11.5%	/	/	/	/
CC1=NN(c2nc(-c3ccc(C)cc3)cs2)C(=O)C1N=Nc1cccc(O)c1 (centres undefined)	-20.5%	60.8%	15.3	9.3	-11.7%	3.9%
CC(=O)NC(c1ccco1)c1cc(Cl)c2ccccc2c1O (centres undefined)	/	/	/	/	-4.2%	2.5%
Cc1ccsc1C(=O)N1CCCC(CCC(=O)NCc2ccccc2F)C1 (centres undefined)	-2.9%	?	28.6	15.3*	0.3%	?
CC(CC(=O)Nc1ncc([N+](=O)[O-])s1)c1ccccc1 (centres undefined)	?	-14.5%	87.3*	25.7*	2.9%	100.9%
CCCS(=O)(=O)c1c(S(=O)(=O)CCC)c2cnccn2c1C(=O)c1ccc(F)cc1	2.1%	0.9%	3.8	1.3	13.1µM*	-19.9%
CN(C)S(=O)(=O)c1cccc(-c2cn3cc(Cl)ccc3n2)c1	?	7.7%	20.2	27.6*	/	-27.7%
COc1ccc([C@]23Cc4cc(C#N)ccc4C(O2)c2c(cc(-c4ccccc4)oc2=O)O3)cc1	/	/	i	-1.8	?	-5.6%[5.75 µM]
CCOc1ccc(NC(=O)CSc2nnc(Cn3cnc4ccccc43)n2C)cc1	-10.2%	3.3%	9.7	1.0	-21.0%	2.33µM*
O=C(Nc1ccc2c(c1)OCCO2)c1ccc(CN2CCOCC2)cc1	-29.0%	3.5%	72.7*	49.6*	86.1%	?
